Tau filament bind: qHTS Assay for Tau Filament Binding; Microtubule-associated protein tau (Homo sapiens), P10636; recombinant tau filaments, thioflavin S fluorescence, 15 h; filaments grown with octadecylsulfate alongside compound; Potency, µM (series often up to 57.1 µM), inactives show top-dose activity change, negative = inhibition; actives 2% (n = 71,000); AID 596, 2007;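 also: % is scaled to controls: 0 for no effect and ±100 for the full control effect; actives lower thioflavin S fluorescence by blocking filaments or displacing dye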
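Quantitative HTS: thioflavine S signal from ODS-induced tau filaments, excited at 450 nm, emission 510 nm. Conditions: 1 uM tau, 30 uM ODS, 15 h at 37 C, pH 7.4.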
PK Bst: Pyruvate Kinase; purified pyruvate kinase, luminescence ATP production; ribose 5-phosphate activator present at AC10; Potency, µM; actives 1.2% (n = 51,000); AID 361, 2006; in the data active = potency below about 11 µM; inconclusive = mostly about 12 µM to 25 µM;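 the screen sought inhibitors and activators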;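 also: scaled between full activation by ribose 5 phosphate and full inhibition by luteolin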
ALOX15 inhib: qHTS Assay for Inhibitors of 15-hLO (15-human lipoxygenase). Polyunsaturated fatty acid lipoxygenase ALOX15 (Homo sapiens), P16050. actives 1.4% (n = 74,000). AID 887, 2007. purified 15hLO-1, xylenol orange hydroperoxide absorbance. Potency, µM (top dose mostly 57.1 µM), inactives show at the highest dose activity change, negative = inhibition, hits mostly inhibitors; also: % is scaled to controls: 0 for no effect and ±100 for the full control effect; nearly all actives have a fitted effect of over 55% in size
Target sequence (P16050 whole entry, looked up): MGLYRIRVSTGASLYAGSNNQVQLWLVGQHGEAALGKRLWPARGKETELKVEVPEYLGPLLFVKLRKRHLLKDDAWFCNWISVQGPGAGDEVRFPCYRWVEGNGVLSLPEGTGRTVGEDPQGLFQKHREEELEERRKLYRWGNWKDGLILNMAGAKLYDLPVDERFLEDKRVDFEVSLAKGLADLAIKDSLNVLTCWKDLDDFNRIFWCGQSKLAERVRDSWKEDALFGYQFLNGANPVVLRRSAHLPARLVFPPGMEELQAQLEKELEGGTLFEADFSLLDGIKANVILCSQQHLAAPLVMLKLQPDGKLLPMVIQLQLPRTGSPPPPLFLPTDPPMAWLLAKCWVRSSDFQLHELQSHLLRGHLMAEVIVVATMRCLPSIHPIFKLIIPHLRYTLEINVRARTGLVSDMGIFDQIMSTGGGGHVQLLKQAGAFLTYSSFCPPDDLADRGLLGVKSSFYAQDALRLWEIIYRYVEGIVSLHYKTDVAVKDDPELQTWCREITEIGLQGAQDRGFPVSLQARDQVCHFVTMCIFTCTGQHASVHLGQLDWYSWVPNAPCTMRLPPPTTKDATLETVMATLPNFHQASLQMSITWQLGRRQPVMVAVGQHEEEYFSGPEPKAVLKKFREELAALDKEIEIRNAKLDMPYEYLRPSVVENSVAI
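Compounds were preincubated 15 min at room temperature with 40 nM purified human enzyme (25 mM Hepes pH 7.5, 0.01% Triton X-100); 50 uM arachidonic acid reacted 6 min. Fe-xylenol orange detection, 30 min, absorbance ratio 573/405 nm.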
GBA mod: Glucocerebrosidase | Potency, µM | purified enzyme, resorufin glucoside fluorescence (screen aimed at inhibitors), 20 min | actives 1.1% (n = 48,000) | AID 360, 2006; in the data active = potency below about 15 µM; inconclusive = mostly about 16 µM to 33 µM;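 also: the screen sought inhibitors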
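Normal human glucocerebrosidase (0.2 nM final) was assayed with resorufin β-D-glucopyranoside (30 uM final) in 50mM citric acid/KH2PO4, 10mM sodium taurocholate, 0.01% tween-20, pH 5.9. Compounds were titrated; fluorescence (Ex 548, Em 600) read after 20 min at RT.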
Hsp90 Hop PPI: qHTS Assay for Disrupters of an Hsp90 Co-Chaperone Interaction; Hsp90 C-terminal peptide / TPR2A (Hop) interaction, human; AlphaScreen TPR2A-His6 binding biotin-Hsp90 C-terminal peptide; Potency, µM (series often up to 57 µM), for the others: top-dose activity change, negative = inhibition; actives 0.44% (n = 71,000); active = well fitted curve in either direction with a large enough effect; inconclusive = small, poorly fitted or top-dose-only effect, or another doubt; also: % is scaled to controls: 0 for no effect and ±100 for the full control effect
USP2a inhib: qHTS Assay for Inhibitors of Ubiquitin-specific Protease USP2a. AID 927, 2007. actives 0.1% (n = 60,000). Potency, µM (highest dose often 38.3 µM), without a hit: top-dose activity change, negative = inhibition, usual class: inhibitors. Ubiquitin carboxyl-terminal hydrolase 2 (Homo sapiens), O75604. USP2a enzymatic assay, qHTS inhibition; also: nearly all actives have a fitted effect of over 60% in size
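USP2 core (20nM final) preincubated 30 min RT with compound, then Ub-PLA2 20nM and NBD C6-HPC 20uM final added; buffer 20mM Tris-HCl pH 8.0, 2mM CaCl2. Fluorescence Ex 460/Em 535 read at 0 and 2.5 h; normalized to NEM.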
* = called active by the depositor; [ ] = another dose, or the depositor's remark. Rows were chosen to be rich in hits. Some 4.6% of all compounds tested hit in one or more screens of this group. Unless noted, calls follow the shape of the dose curve; as a rule, active = well fitted curve in the direction sought with a large enough effect; inconclusive = small, poorly fitted or top-dose-only effect, or another doubt; inactive = no such curve, though single readings can be large; an effect the other way counts as inactive or inconclusive. Potency is read from the fitted curve at half-maximal effect.

What do the screens show for `Nc1ncnc2c1ncn2C[C@@H](O)C(=O)O`?
Tau filament bind: -4%[11.4 µM]; ALOX15 inhib: 5%[11.4 µM]; Hsp90 Hop PPI: 1%[11 µM]

Results for Cc1cccc(CNc2nc(-c3ccoc3)nc3ccccc23)c1 ?
Tau filament bind: 16µM*; ALOX15 inhib: -12%; Hsp90 Hop PPI: -6%; USP2a inhib: 5%

How did N#CCCCCN1c2cccc3cccc(c23)S1(=O)=O do in these assays?
Tau filament bind: -1%; PK Bst: 7.9*; ALOX15 inhib: -5%; GBA mod: >77; Hsp90 Hop PPI: 3%; USP2a inhib: 19%

What do the screens show for `O=C(CN1C(=O)CCSc2ccccc21)Nc1ccc2c(c1)OCCO2`?
ALOX15 inhib: -1%

How did Cn1c(=O)oc2cc(S(=O)(=O)Nc3ccc(Cl)cc3F)ccc21 do in these assays?
Tau filament bind: -10%; ALOX15 inhib: 2%; Hsp90 Hop PPI: 3%

What do the screens show for `CCN1CCN(c2cc(C)c3cc(NC(=O)c4ccc(Br)o4)ccc3n2)CC1`?
Tau filament bind: 53%; PK Bst: >57; ALOX15 inhib: -7%; GBA mod: 5.1*; Hsp90 Hop PPI: -8%; USP2a inhib: 25%

Results for c1ccc2c(c1)OCC(c1nnc3sc(-c4cnccn4)nn13)O2 (stereo unspecified) ?
Tau filament bind: 25µM*; PK Bst: >57; ALOX15 inhib: inconclusive; GBA mod: >77; Hsp90 Hop PPI: -5%; USP2a inhib: 33%

How did CC(=O)Nc1ccc(OC/C=C(\C)Cl)cc1 do in these assays?
Tau filament bind: -5%; ALOX15 inhib: -1%; Hsp90 Hop PPI: 1%; USP2a inhib: 1%

How did CNc1oc(Cc2cccc3ccccc23)nc1C#N do in these assays?
Tau filament bind: 3%; PK Bst: inconclusive; ALOX15 inhib: -16%; GBA mod: >77; Hsp90 Hop PPI: -11%; USP2a inhib: -2%

Results for COc1cccc(C(c2nnnn2C(C)(C)C)N2CCN(C3CCCCC3)CC2)c1OC (stereo unspecified) ?
Tau filament bind: -6%; PK Bst: >57; ALOX15 inhib: 14%; GBA mod: >77; Hsp90 Hop PPI: -2%; USP2a inhib: 10%

Results for COCCN1Cc2cccc(C(=O)Nc3ccc(S(=O)(=O)N4CCCCC4)cc3)c2C1=O ?
Tau filament bind: 4%; PK Bst: >57; ALOX15 inhib: 7%; GBA mod: 15*; Hsp90 Hop PPI: -4%; USP2a inhib: 10%

How did O=C(CN1CC(c2ccccc2)CC1=O)Nc1ccc2c(c1)OCO2 (stereo unspecified) do in these assays?
Tau filament bind: 25µM*; ALOX15 inhib: 0%; Hsp90 Hop PPI: -7%

What do the screens show for `Fc1ccc(-n2[nH]nnc2=S)cc1N1CCCC1`?
Tau filament bind: -17%; PK Bst: >57; ALOX15 inhib: 25µM*; Hsp90 Hop PPI: -7%; USP2a inhib: 25%

How did O=C(Nc1ccccc1N1CCCC1)c1ccc(Br)o1 do in these assays?
Tau filament bind: -18%; PK Bst: >57; ALOX15 inhib: -8%; GBA mod: >77; Hsp90 Hop PPI: -10%; USP2a inhib: 1%

Results for CC(C)c1ccc(NC(=O)C2CCN(S(C)(=O)=O)CC2)cc1 ?
Tau filament bind: -2%; PK Bst: >57; ALOX15 inhib: 3%; GBA mod: 12*; Hsp90 Hop PPI: 0%; USP2a inhib: 3%

How did COc1cccc(Cn2c(=O)c(-c3ccc(Cl)cc3)nc3cnc(N4CCN(C)CC4)nc32)c1 do in these assays?
Tau filament bind: inconclusive; ALOX15 inhib: -7%; Hsp90 Hop PPI: -4%; USP2a inhib: 140%

What do the screens show for `O=C(NC1CCCCCCC1)C1CCN(S(=O)(=O)N2CCC3(CC2)OCCO3)CC1`?
Tau filament bind: 18%; PK Bst: >57; ALOX15 inhib: -1%; GBA mod: 11*; Hsp90 Hop PPI: 0%; USP2a inhib: 13%

Results for O=C(CCCSc1nc(-c2ccco2)cc(C(F)(F)F)n1)Nc1ccc2c(c1)OCO2 ?
Tau filament bind: 25µM*; PK Bst: >57; ALOX15 inhib: -14%; GBA mod: >77; Hsp90 Hop PPI: -9%; USP2a inhib: 194%

What do the screens show for `CCCOC(=O)C1[C@H]2C(=O)N(C(C)c3ccc(OC)cc3)C[C@]23C=C[C@H]1O3` (stereo partly specified)?
Tau filament bind: 0%; PK Bst: >57; ALOX15 inhib: 0%; GBA mod: 13*; Hsp90 Hop PPI: -5%; USP2a inhib: -2%

Results for Cc1noc(C(=O)Nc2ccc3c(c2)OCO3)c1Cl ?
Tau filament bind: 10µM*; ALOX15 inhib: -4%; Hsp90 Hop PPI: -9%

How did O=C(c1ccc(F)cc1)C1CCN(CCn2c(=S)[nH]c3ccccc3c2=O)CC1 do in these assays?
Tau filament bind: inconclusive; ALOX15 inhib: -5%[25.6 µM]; Hsp90 Hop PPI: -5%

What do the screens show for `COCCN1CCn2c(nc3cc(NC(=O)NC4CCCCC4)ccc32)C1`?
Tau filament bind: 25µM*; PK Bst: >57; ALOX15 inhib: -23%; GBA mod: inactive; Hsp90 Hop PPI: inconclusive; USP2a inhib: 21%

How did c1ccc(CN2CCN(CCN3CCn4c3nc3ccccc34)CC2)cc1 do in these assays?
Tau filament bind: -2%; PK Bst: >57; ALOX15 inhib: 20%; GBA mod: >77; Hsp90 Hop PPI: -5%; USP2a inhib: 4%

How did C=CC[C@@H]1C=C[C@@H](O/N=C2/C[C@@H](O)[C@@H](O)[C@@H]3[C@@H]4C(=O)N(CC)C(=O)[C@H]4CC[C@@H]23)[C@@H](CO)O1 do in these assays?
ALOX15 inhib: 11%[11.4 µM]

How did Cc1nn(-c2ccccn2)c(C)c1Oc1ccccc1O do in these assays?
Tau filament bind: -1%; PK Bst: >57; ALOX15 inhib: inconclusive; GBA mod: >77; Hsp90 Hop PPI: -1%; USP2a inhib: 1%

What do the screens show for `Nc1ccc(N=Nc2ccccc2)c(N)n1`?
Tau filament bind: 13µM*; ALOX15 inhib: inconclusive; Hsp90 Hop PPI: inconclusive; USP2a inhib: 7%

Results for CC1(C)CC(=O)C2=C(C1)Oc1ncn(CCO)c(=N)c1C2c1ccccc1 (stereo unspecified) ?
Tau filament bind: 14%; PK Bst: >57; ALOX15 inhib: 8%; GBA mod: >77; Hsp90 Hop PPI: -9%; USP2a inhib: -1%

Screening results deposited in PubChem BioAssay by National Center for Advancing Translational Sciences (NCATS).
